# Inconclusive results are not listed. Unmarked numbers belong to inactive results. Activity calls are given as the source filed them. Calls come from the whole dose curve; as a rule, active = well fitted inhibition curve with a large enough effect; inconclusive = small, poorly fitted or top-dose-only effect; inactive = flat fitted curve, though single readings scatter.
# Biological target: Muscarinic acetylcholine receptor M1 (Rattus norvegicus) (UniProt P08482)
# Experiment: Counterscreen Concentration-Response Assay for Antagonists of the Neuropeptide S Receptor: Muscarinic Receptor Calcium Signal Transduction.
# Details: CHO-M1 cells, carbachol-induced calcium fluorescence, FDSS; series mostly up to 20.2 µM; activity, negative = inhibition: at the top concentration
# Source text: NIH Chemical Genomics Center [NCGC] NIH Molecular Libraries Probe Production centers Network [MLPCN] MLPCN Grant: X01-DA026210-01 Assay Submitter (PI): Heilig, Markus Alexander NCGC Assay Overview: Neuropeptide S receptor (NPSR), previously known as GPR154, is a recently de-orphanized G protein coupled receptor. Its endogenous ligand is the 20 amino acids peptide Neuropeptide S (NPS). […] NPS and its receptor are found in various tissues. Specifically they are highly expressed in brain areas that have been implicated in modulation of arousal, stress and anxiety. Central administration of NPS in mice produces an unusual profile of activity by inducing wakefulness and arousal, while at the same time suppressing anxiety. Therefore, NPSR may represent a novel drug target for the treatment of sleep and anxiety disorders. To identify NPSR antagonists, we developed a cell-based assay with transfected NPS receptor. NPS can stimulate the production of cAMP as well as release intracellular calcium in Chinese hamster ovary cells stably expressing NPS receptor. This change in intracellular calcium can be detected using a calcium indicator dye on a calcium imaging plate reader system (FDSS). To validate the specific action of compounds on the NPS receptor, a counterscreen was developed that tests compounds' antagonism of M1 muscarinic receptor stimulation by carbachol. The protein, gene and taxonomy linked to this assay refer to Rattus norvegicus, but Chinese Hamster ovary cells were actually used.
# NCGC Assay Protocol Summary: A Chinese hamster ovary (CHO) cell line stably expressing muscarinic acetylcholine M1 receptor (CHO-M1) was obtained from ATCC and maintained in F-12 Kaighn's media (Invitrogen, Carlsbad, CA, 21127) supplemented with 10 % FBS, 100 units/ml penicillin, 100 ug/ml streptomycin and 250 ug/ml geneticin at 37C, 5% CO2 in a humidified atmosphere. Before the assay, aliquots of cells were frozen and stored at -135C. The assay was performed on a FDSS-7000 kinetic plate reader in 1536-well format. The maximums of kinetic fluorescence responses were converted into text files using the instrument's software data export utility. […] AC50 values were determined from concentration-response data modeled with the standard Hill equation. CHO-M1 1536-well FDSS assay protocol: (1) Frozen CHO-M1 cells were thaw, washed once with fresh media and resuspended in F-12 Kaighn's media supplemented with 10 % FBS, 100 units/ml penicillin and 100 ug/ml streptomycin. Cells were plated at 3 ul/well (1200 cells) to black, clear-bottom, tissue-culture treated 1536-well plates, and then cultured at 37C, 5 % CO2 for 16 to 30 hours. (2) Add 3 ul of calcium dye (from High Performance PBX Calcium Assay Kit, BD Biosciences). The calcium dye was prepared according to the manufactory's instruction. (3) Incubation at 37C, 5 % CO2 for 60 min. (4) Add 23 nl/well of compound in DMSO solution. The final titration for each compound was between 0.6 nM and 46 uM. (5) Load plates to FDSS-7000. The following steps were performed on FDSS-7000. (6) Record fluorescent background (Ex 480 nm, Em 520-560 nm) for 10 s. (7) Add 2 ul of stimulation reagent (1X HBSS buffer, 0.1% BSA, 60 nM carbachol). Record antagonist response (Ex 480 nm, Em 520-560 nm) for 180 s. Keywords: MLSMR, MLPCN, NIH Roadmap, qHTS, NCGC, NPS, Neuropeptide S Antagonists
SMILES,"activity, negative = inhibition",Potency
Cc1ccc(-c2nnn(CC(=O)Nc3ccccc3-c3ccccc3)n2)c(-n2cnnn2)c1,6.88%,
O=C1Nc2ccc(S(=O)(=O)N3CCCC3C(=O)O)c3cccc1c23 (stereo not given),0.459%,
CN(C)c1ccc(N2CN=C3SCC(=O)N3C2)cc1,-3.33%,
CC(=O)c1cc(NC(=O)c2ccccc2)c(=O)oc1/C=C/N(C)C,-17.1%,
Cc1nn(C(=O)c2cccs2)c(N)c1-c1ccccc1,5.89%,
COc1ccccc1-c1nnc(SC2CCc3ccccc3NC2=O)s1 (stereo not given),-0.169%,
Nc1ccc(-c2nc3c(Cl)cc(N)cc3[nH]2)cc1,-5.43%,
N#Cc1cnn(-c2ncnc3sc4c(c23)CCCC4)c1N,9.92%,
CN(Cc1cc(=O)[nH]c2ccccc12)C(=O)c1ccccc1,-5.45%,
Cc1ccc(-c2ccc(/C=C3\C(=O)ON=C3c3ccccc3)o2)c([N+](=O)[O-])c1,,3.98 µM (active)
CN(C)c1ccc(N=Cc2ccco2)cc1,3.92%,
Cc1cccc(-c2nnc(SCc3cc(=O)[nH]c4ccccc34)n2C)c1,3.42%,
Cc1cc(OCC(=O)c2ccc(Br)cc2)ccc1N1C(=O)CCC1=O,-0.282%,
CCC(Sc1ccc2nnc(-c3cccnc3)n2n1)C(=O)O (stereo not given),-10.5%,
c1cncc(-c2nc(-c3ccco3)cs2)c1,3.25%,
C=CCOc1c(Cl)cc(CNc2ccc(N(C)C)cc2)cc1OC,7.52%,
O=C(NCCCN1CCOCC1)c1cc2c(=O)[nH]c3ccccc3c2s1,4.61%,
CCN(CC)S(=O)(=O)c1ccc2c(c1)nc(SC(C)C(N)=O)n2-c1ccc(OC)cc1 (stereo not given),-10.2%,
C#CC(=O)N(c1cccc(OC)c1)C(C(=O)NC1CCCC1)c1cccs1 (stereo not given),-9.03%,
O=C(O)c1cccc(Nc2ncnc3ccccc23)c1,-12.1%,

SMILES,"activity, negative = inhibition",Potency
O=C(COC(=O)c1ccccc1C(=O)c1ccc(Cl)c([N+](=O)[O-])c1)NC1CCCCCC1,,4.47 µM (active)
C=CCNC(=O)/C(C#N)=C/c1cn(-c2ccccc2)nc1-c1ccc(OC)c([N+](=O)[O-])c1,-10.9%,
CC1CCN(S(=O)(=O)c2ccc(C(=O)Nc3sccc3C(N)=O)cc2)CC1,-2.17%,
Cn1c(C(=O)NCCN2CCc3ccccc3C2)cc2c(=O)[nH]c3ccccc3c21,4.13%,
Brc1ccc(CSc2ncn[nH]2)cc1,-10.8%,
CN(CC(=O)NCc1ccc(F)cc1)S(=O)(=O)c1cccc2nsnc12,7.72%,
COc1ccc(NC(=O)/C(Cl)=C(/Cl)S(=O)Cc2ccc(C)cc2)cn1 (stereo not given),,10 µM (active)
C=CCn1c(SCCN2C(=O)c3ccccc3C2=O)nc2scc(-c3ccccc3)c2c1=O,11.2%,
c1ccc(-c2ccc(-c3nc(-c4cccnc4)no3)cc2)cc1,12.7%,
OC(C#Cc1ccccn1)c1cccs1 (stereo not given),-17%,
COc1cccc(C(=O)/C=C/Nc2ccc(S(=O)(=O)Nc3cccc(C(C)=O)c3)cc2)c1,-19.1%,
COc1ccc(-c2cc(N)n(S(=O)(=O)c3c(F)c(F)c(F)c(F)c3F)n2)cc1OC,,11.2 µM (active)
CCn1cc(C(=O)NCC2CCCO2)c(=O)c2cc(S(=O)(=O)N3CCCCCC3)ccc21 (stereo not given),20.3%,
O=C(/C(=C/c1ccc(Cl)cc1)c1nc2ccccc2[nH]1)c1cccs1,,7.94 µM (active)
C(=C\c1ccccc1)/C=N/N1CCN(c2ccccn2)CC1,8.26%,
COc1ccc(N(CC(=O)Nc2cccc(SC)c2)S(C)(=O)=O)cc1Cl,7.48%,
O=C(O)C1CCN(c2nc(-c3ccccc3)nc3c2oc2ccccc23)CC1,-11.1%,
COc1ccc(N=C2S/C(=C\c3ccc(N4CCOCC4)o3)C(=O)N2CCc2c[nH]c3ccccc23)cc1,,5.01 µM (active)
Cn1c(COc2ccccc2)nnc1SCc1cc(=O)[nH]c2ccccc12,-0.776%,
Cc1ccc2oc(-c3cccc(NC(=S)NC(=O)/C=C/c4ccco4)c3)nc2c1,-15.2%,
